High-throughput results from PubChem BioAssay.
Hits are enriched below; roughly 1.9% of the tested compounds scored in any of these assays.
Neddyl block = inhibitors of cullin neddylation, primary screen, biochemical, TR-FRET, uHTS, NAE and Ubc12; NEDD8-conjugating enzyme Ubc12 (Homo sapiens) + NEDD8-activating enzyme E1 regulatory …; inhibition, % at 25 µM; actives 0.58% (n = 360,000); AID 651699, 2012; in the data active means inhibition above about 36%
Vif inh = HIV Vif self-association inhibitors, primary screen, imaging, HEK293T, single point; HEK293T cells, Vif self-association by quenched fluorescence, 24 h; actives 0.35% (n = 340,000); inhibition, % at 7.49 µM; in the data active means inhibition above about 50%, passing the limit was not always enough; inconclusive means no clear call, values can overlap the other calls; inactive means below about 31%
dFosB activator = activators of delta FosB homodimer, primary screen, biochemical, fluorescence polarization, TAMRA-CDK5 oligo, single point | Protein FosB (Mus musculus), P13346 | purified delta FosB; percent of positive-control signal above neutral wells | activation, % at 25 µM | actives 0.99% (n = 340,000);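 active means mean activation above about 17%, with every replicate also reaching it, limit read from the data, passing the limit was not always enough; inconclusive means only one of the two conditions met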
Target sequence (P13346 whole entry, looked up): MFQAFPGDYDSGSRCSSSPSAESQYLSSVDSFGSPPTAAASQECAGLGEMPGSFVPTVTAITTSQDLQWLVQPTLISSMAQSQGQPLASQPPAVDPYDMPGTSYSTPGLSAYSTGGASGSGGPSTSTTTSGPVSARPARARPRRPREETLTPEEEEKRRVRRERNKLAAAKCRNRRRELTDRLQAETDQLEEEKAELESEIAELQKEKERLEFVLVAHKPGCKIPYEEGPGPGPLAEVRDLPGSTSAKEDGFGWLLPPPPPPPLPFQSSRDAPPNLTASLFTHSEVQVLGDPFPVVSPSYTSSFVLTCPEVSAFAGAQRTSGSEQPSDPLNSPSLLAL
Bfl-1 A1 inh = caspase 3/7 activation in MEF A1-2A-BIM cells, primary screen, A1 inhibitor project, cell-based, luminescence, HTS. Caspase-Glo 3/7 luminescence, 3 h; percent of clofoctol response, vehicle zero. caspase activation, % (test concentration not listed). actives 0.066% (n = 330,000). AID 2462, 2010;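 active means over half of replicate activation scores above 10%, or exactly half above 10 with the replicate mean above 10; inconclusive means replicate mean below 10 yet half the replicates above 10; inactive means over half of replicates below 10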
GSIS activator = GLuc luminescence reporter in INS-1E cells, primary screen for activators of glucose-dependent secretion of insulin | INS-1E GLuc reporter insulin secretion, 2-3 h | activation, % at 16.6 µM | actives 0.61% (n = 370,000) | AID 743287, 2014;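 active means lowest replicate activation of at least 40%, so every replicate reaches that level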;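 further: 0% = median of neutral control wells and 100% = median of IBMX positive control wells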
Neddyl conf = blockade of NEDD8 conjugation to cullin – biochemical, TR-FRET, single concentration, confirmation; shares compounds with Neddyl block; TR-FRET cullin neddylation biochemical assay; calls only at 25 µM; actives 13% (n = 1,800); in the data active means inhibition above about 40%;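 further: neddylation substrate is the cullin 1 ring ligase complex with SKP2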
* hit, by the source's call; i = inactive; u = inconclusive; x = not tested or not shown; + = active, no number.

SMILES	Neddyl block	Vif inh	dFosB activator	Bfl-1 A1 inh	GSIS activator	Neddyl conf
C[C@@H]1CCCCO[C@@H](CN(C)Cc2ccc3c(c2)OCO3)[C@@H](C)CN([C@H](C)CO)C(=O)c2cc(NC(=O)CCCN(C)C)ccc2O1	x	x	x	x	17.5	x
CCOc1ccc(-n2cc(C(=O)NCCOC)c3cc(OC)c(OC)cc3c2=O)cc1	3.2	-3.4	-9.3	0.7	3.7	x
COc1ccc(/C=N/NC(=O)c2ccccc2O)cc1Cn1cc(Cl)cn1	47.6*	4.0	15.2	-0.2	x	+
CCCNC(=O)c1sc2c(c1C(=O)Nc1ccccn1)CCCC2	43.8*	-1.5	-11.4	0.3	-5.4	i
C[C@@H]1CN([C@H](C)CO)C(=O)c2cccc(NS(=O)(=O)c3ccc(Cl)cc3)c2O[C@H]1CN(C)CC1CCCCC1	x	x	x	x	0.6	x
CC(=O)Nc1cccc(-n2c(=O)n(Cc3ccccc3)c(=O)c3[nH]cnc32)c1	-6.0	2.7	-1.7	0.0	42.9*	x
CC(=O)Nc1ccc(C(=O)N/N=C/c2cccnc2)cc1	-5.6	9.0	-2.7	-0.7	7.9	x
COc1cc(C(=O)N/N=C/c2sc(N3CCOCC3)nc2-c2ccccc2)cc(OC)c1OC	52.1*	-0.4	-15.2	-0.2	-25.0	i
CN1[C@H](C(=O)NC2CCCC2)[C@@H](CO)[C@@H]2Cn3c(ccc(/C=C/c4ccccc4)c3=O)[C@@H]21	x	x	x	x	-11.6	x
CSc1nnnn1-c1ccc(C(=O)O)cc1	-3.7	6.8	1.2	-0.1	26.1	x
Cn1cnc(S(=O)(=O)N[C@@H]2CC[C@H](CC(=O)NCC3CC3)O[C@H]2CO)c1	x	x	x	x	11.7	x
Cc1cc(C(=O)Nc2cccc3c2O[C@@H](CN(C)S(=O)(=O)c2ccc(F)cc2)[C@@H](C)CN([C@@H](C)CO)C3=O)n(C)n1	x	x	x	x	17.9	x
CCC(=O)Nc1cc(-c2nn(C)c(=O)c3ccccc23)ccc1N1CCCCC1	37.9*	-11.8	-3.1	-0.1	x	i
COc1cccc(CNc2ccc3[nH]c(=O)[nH]c3c2)c1OCc1ccc(F)cc1	43.4*	-4.9	-7.7	1.5	18.8	i
CCN(CC)c1ccc(/C=N/NC(=O)CC(C)C)cc1	54.2*	1.1	-2.6	0.2	2.0	+
COc1ccc(-c2nc3c(n2O)CCC/C3=N\O)cc1	45.1*	-4.3	-4.5	-0.7	10.3	i
COCC(=O)N1CC2(CCN(C(=O)c3ccccn3)CC2)c2c(n(C)c3cc(OC)ccc23)[C@H]1CO	x	x	x	x	6.5	x
COc1ccc(CN2CCc3c([nH]c4ccccc34)C2)cc1Br	41.1*	18.1	5.0	0.2	x	i
COc1ccc(NC(=O)N[C@@H]2CC[C@H](CCNC(=O)Cc3ccncc3)O[C@H]2CO)cc1	x	x	x	x	-2.6	x
COC(=O)Nc1ccc2c(c1)ncn2C1CCCCC1	17.0	-18.1	6.5	0.8	x	x
CC(C)(C(=O)N1CCC1(C)C(=O)NS(=O)(=O)c1cccc(F)c1)c1ccccc1 (stereo not drawn)	4.7	0.4	x	x	x	x
Cc1ccc(S(=O)(=O)SC/C=C/CSS(=O)(=O)c2ccc(C)cc2)cc1	-2.1	2.0	1.4	x	5.1	x
Cc1c(Cl)ccc2sc(NC(=O)c3ccco3)nc12	41.9*	6.3	2.0	x	x	i
CO[C@H]1CN(C)C(=O)c2cc(NC(=O)NC(C)C)ccc2OC[C@@H](C)N(Cc2ccc(-c3ccccn3)cc2)C[C@H]1C	x	x	x	x	11.5	x
COc1cccc(N=c2oc3cc(O)ccc3cc2C(=O)NCC2CCCO2)c1 (stereo not drawn)	43.6*	-2.0	1.3	0.7	-3.0	i
SMILES	Neddyl block	Vif inh	dFosB activator	Bfl-1 A1 inh	GSIS activator	Neddyl conf
CCN=C1S/C(=C\c2cc(OCC)c(O)cc2Br)C(=O)N1CC	15.4	11.0	-9.4	-0.1	20.2	x
CN(C)CCNC(=O)c1c(NC(=O)c2ccccc2)sc2c1CCCC2	33.1	17.4	6.2	-0.4	12.0	x
Cc1cc(C)nc(N2CCCC(C(=O)NCc3ccc4c(c3)OCO4)C2)n1 (stereo not drawn)	23.6	2.8	-2.8	0.4	3.0	x
CCC(=O)Nc1ccc2c(c1)OC[C@@H](C)N(Cc1nccs1)C[C@@H](C)[C@H](OC)CN(C)C2=O	x	x	x	x	0.5	x
CCn1c(COc2ccc(C)cc2)nnc1SCC(=O)NNC(=O)c1ccc(OC)cc1	0.9	4.4	-0.9	0.5	-1.8	x
Cc1cc(C)c2c(N)c(C(=O)c3ccccc3)sc2n1	45.0*	-4.1	x	-0.8	-2.3	+
CCCCC(=O)Nc1cccc(-c2nc3ncccc3o2)c1C	38.1*	3.8	-5.1	-1.5	17.9	i
COc1ccc(C(C(=O)NC2CCCC2)N(C(=O)c2snc(C(N)=O)c2N)c2cc(C)ccc2OC)cc1OC (stereo not drawn)	32.5	-8.0	-15.1	0.8	4.0	x
Cc1cccc(C(=O)Oc2ccc(/C=N/NC(=O)c3ccncc3)cc2)c1	40.1*	-1.5	-5.6	-1.7	-11.3	i
C[C@@H]1C/C=C\C[C@@H](c2ccc3c(c2)OCO3)NC(=O)[C@@H](c2ccccc2)CC(=O)N1	x	x	x	x	-9.4	x
CCc1nc(Nc2ccc(N3CCN(C(C)=O)CC3)cc2)c2oc3ccccc3c2n1	38.3*	-22.8	-12.9	0.5	x	i
COc1cc(C(=O)OCn2nnc3ccccc3c2=O)cc(OC)c1OC	-5.5	8.1	-11.5	-0.2	x	x
O=C1NC(=O)C2(CCCCC2C2CCCCC2)N1 (stereo not drawn)	-5.2	u	1.1	x	62.5*	x
Cc1cc(S(=O)(=O)c2ccc([N+](=O)[O-])cn2)ccc1Br	-8.7	-11.0	-0.4	0.1	14.6	x
N#CC(=Cc1ccccn1)c1nc(-c2ccc(Cl)cc2)cs1	14.7	102.7*	x	x	-1.5	x
Cc1c(C)n(CCCN(C)C)c2ncnc(Nc3ccccc3)c12	41.9*	-0.6	-2.2	-0.1	-5.4	i
Cc1[nH]c2ccc(C(=O)OC(C)C(=O)N(C)c3ccccc3)cc2c1C (stereo not drawn)	41.2*	-12.7	-28.1	-0.1	x	i
O=c1c(-c2ccccc2)nc2ccccc2n1C(c1ccccn1)c1nc2ccccc2[nH]1 (stereo not drawn)	40.6*	x	x	x	-11.7	i
Cc1nc2ccccc2n1CCc1nc2c3ccccc3nc(SCC(=O)NCc3ccco3)n2n1	-7.1	-9.5	6.2	-0.7	x	x
O=C(N/N=C/c1ccccc1)c1cccc2ccccc12	-0.1	-0.7	0.5	0.6	0.6	x
C[C@@H]1CN([C@@H](C)CO)C(=O)Cc2cc(NC(=O)Cc3ccccc3)ccc2O[C@H]1CN(C)S(=O)(=O)c1ccccc1	x	x	x	x	-0.8	x
